The results in this text go back to PubChem BioAssay (NCATS).

Molecules are shown by their SMILES. The list shows a part of the results. Inconclusive results are not listed. Active and inactive are the calls of the source. The call rests on the fitted dose curve; in most records, active means well fitted inhibition curve with a large enough effect; inconclusive means small, poorly fitted or top-dose-only effect; inactive means no such curve, though single readings can be large or run the other way.

The assay can be described thus: qHTS screen for small molecules that inhibit ELG1-dependent DNA repair: Hit Confirmation in Cell-Based Luciferin Assay (AID 624247). As to conditions: cell-free firefly luciferase luminescence counter-screen, ViewLux; series mostly up to 46.1 µM. From the text: Cancer cells divide rapidly compared to normal cells in the body. During cell division, cancer cells need to duplicate their genome by DNA replication. The failure of genome duplication leads to cancer cells' death. Therefore, inhibitors of DNA replication could specifically kill cancer cells. Based on this concept, many chemotherapeutic agents were developed and have been used to treat cancer patients. However, there are a limited number of agents available in the clinical setting, and some of those that do exist have low efficacy and severe side effects. Therefore, if we can find the compounds that effectively block DNA replication either by directly damaging DNA or by inhibiting other cellular mechanisms, the options for cancer treatment will be broadened. With this in mind, we developed a quantitative high-throughput ELG1-luciferase reporter gene assay. Small molecules that specifically block ELG1 function in response to DNA damage can be identified by monitoring the suppression of luciferase activity. Since ELG1 defines a pathway for repairing DNA damage, agents blocking ELG1 function can be used to sensitize cancer cells to chemotherapeutic agents whose mechanism of action involves the induction of DNA damage. NIH Molecular Libraries Probe Production Network [MLPCN] NIH Chemical Genomics Center [NCGC] MLPCN Grant: R03 MH092164 Assay Provider: Kyungjae Myung, NHGRI, NIH
3 µL of substrate reagent will be pipetted into each well in 1536-well white, solid-bottom plates using a FRD dispenser, followed by addition of 23 nL of DMSO or compounds by pintool. After compound addition, 1 µL of luciferase will be added into the wells. The plates will be read in a ViewLux CCD-based plate reader.
Regarding `O=C(C1CCCN(S(=O)(=O)c2ccccc2)C1)N1CCN(c2ccc(F)cc2)CC1` (stereo unspecified), the call was inactive.
Regarding `CC(=O)N1CCc2cc(Br)cc(S(=O)(=O)CCC(=O)Nc3c(C)n(C)n(-c4ccccc4)c3=O)c21`, the compound was called inactive.
With `CS(=O)c1ccc(/C=C2\C=Cc3ccccc32)cc1` (stereo unspecified), the compound was called inactive.
As for `Cc1ccccc1NC(=O)CSc1nc2ccc(Nc3nc(N4CCOCC4)nc(N4CCOCC4)n3)cc2s1`, the compound was called inactive.
As to `CCOC(=O)c1cccc(NC(=O)C2CCN(c3ncnc4c3nc3n4CCCCC3)CC2)c1`, the compound was called inactive.
Next, `Cc1ccc(OCC(=O)Nc2ccc(-c3nc4ncccc4o3)cc2)cc1`: “inactive”; `COc1ccc(NC(=O)c2sc3nc(C)nc(N4CCN(c5ccccn5)CC4)c3c2C)c(OC)c1`: “inactive”.
Next, `COc1ccc(CSc2nc(N3CCOCC3)c3c(c2C#N)CC(C)(C)OC3)cc1`: “inactive”.
As for `COc1ccc(NC(C)=O)cc1NC(=O)CN1CCN(C2c3ccccc3-c3ccccc32)CC1`, the compound was classed as inactive.
Then `Cc1ccc(Nc2nc(N3CCOCC3)nc(N3CCOCC3)n2)cc1Cl`, with “inactive”; and `O=C(Nn1c(SCc2ccc([N+](=O)[O-])cc2)nc2ccccc2c1=O)c1ccc(F)cc1`, with “inactive”.
